Experiments:
[1] = target: T1, Ephrin type-B receptor 2 (Homo sapiens) (UniProt P29323); details: at 1 µM
T1 sequence (whole entry): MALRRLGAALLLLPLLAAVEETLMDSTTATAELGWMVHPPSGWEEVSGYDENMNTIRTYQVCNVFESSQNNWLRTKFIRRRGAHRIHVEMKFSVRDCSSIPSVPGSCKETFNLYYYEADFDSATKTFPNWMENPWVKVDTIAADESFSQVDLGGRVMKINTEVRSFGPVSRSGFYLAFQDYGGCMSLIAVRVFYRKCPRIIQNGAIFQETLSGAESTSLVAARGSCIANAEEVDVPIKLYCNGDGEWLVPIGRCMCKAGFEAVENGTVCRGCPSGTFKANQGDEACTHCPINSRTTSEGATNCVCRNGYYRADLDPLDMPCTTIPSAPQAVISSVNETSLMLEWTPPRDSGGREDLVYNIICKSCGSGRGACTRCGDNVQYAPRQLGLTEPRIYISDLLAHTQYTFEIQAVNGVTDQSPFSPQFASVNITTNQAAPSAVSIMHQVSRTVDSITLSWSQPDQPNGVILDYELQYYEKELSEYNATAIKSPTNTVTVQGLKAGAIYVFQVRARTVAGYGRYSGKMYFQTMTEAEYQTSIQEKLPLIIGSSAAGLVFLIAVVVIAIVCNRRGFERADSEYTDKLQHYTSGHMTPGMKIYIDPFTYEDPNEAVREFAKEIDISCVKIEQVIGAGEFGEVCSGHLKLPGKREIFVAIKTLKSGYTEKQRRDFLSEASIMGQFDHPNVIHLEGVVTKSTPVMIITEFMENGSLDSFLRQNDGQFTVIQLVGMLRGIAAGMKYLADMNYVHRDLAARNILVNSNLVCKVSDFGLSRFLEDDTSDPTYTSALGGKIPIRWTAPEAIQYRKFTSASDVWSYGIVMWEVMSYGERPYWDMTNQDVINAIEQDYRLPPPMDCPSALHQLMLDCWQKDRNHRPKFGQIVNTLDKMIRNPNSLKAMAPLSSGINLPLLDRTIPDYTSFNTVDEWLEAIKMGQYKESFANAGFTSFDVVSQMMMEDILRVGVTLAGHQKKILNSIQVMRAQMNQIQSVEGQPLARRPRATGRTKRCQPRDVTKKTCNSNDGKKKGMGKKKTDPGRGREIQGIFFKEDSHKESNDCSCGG

[2] = target: T2, Ephrin type-B receptor 3 (Homo sapiens) (UniProt P54753); details: at 0.1 µM
T2 sequence (whole entry): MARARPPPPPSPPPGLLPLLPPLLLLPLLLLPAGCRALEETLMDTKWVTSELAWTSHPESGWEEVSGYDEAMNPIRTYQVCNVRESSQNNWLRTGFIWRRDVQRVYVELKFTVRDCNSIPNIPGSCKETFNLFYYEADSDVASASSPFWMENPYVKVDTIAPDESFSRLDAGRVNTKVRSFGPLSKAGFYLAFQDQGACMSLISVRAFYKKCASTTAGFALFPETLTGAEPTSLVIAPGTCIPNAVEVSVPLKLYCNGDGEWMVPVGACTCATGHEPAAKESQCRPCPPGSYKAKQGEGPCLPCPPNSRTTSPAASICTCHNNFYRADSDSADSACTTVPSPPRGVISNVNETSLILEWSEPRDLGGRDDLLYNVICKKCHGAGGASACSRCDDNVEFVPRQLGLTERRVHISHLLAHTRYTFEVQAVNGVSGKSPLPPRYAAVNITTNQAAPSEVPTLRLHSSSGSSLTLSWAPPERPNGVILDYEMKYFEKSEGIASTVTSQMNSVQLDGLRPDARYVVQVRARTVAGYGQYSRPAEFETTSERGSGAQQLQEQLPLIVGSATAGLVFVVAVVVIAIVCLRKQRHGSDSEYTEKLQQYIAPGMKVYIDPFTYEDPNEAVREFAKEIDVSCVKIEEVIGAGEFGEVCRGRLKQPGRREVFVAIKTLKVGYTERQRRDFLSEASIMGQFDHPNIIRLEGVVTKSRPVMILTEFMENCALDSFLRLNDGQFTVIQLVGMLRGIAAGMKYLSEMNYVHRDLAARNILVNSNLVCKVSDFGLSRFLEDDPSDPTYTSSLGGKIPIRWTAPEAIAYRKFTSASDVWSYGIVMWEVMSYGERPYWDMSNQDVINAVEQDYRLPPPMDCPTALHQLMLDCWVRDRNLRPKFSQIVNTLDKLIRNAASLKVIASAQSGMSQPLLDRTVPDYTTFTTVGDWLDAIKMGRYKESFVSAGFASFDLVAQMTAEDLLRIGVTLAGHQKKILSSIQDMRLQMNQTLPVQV

[3] = target: T2, Ephrin type-B receptor 3 (Homo sapiens); details: at 1 µM
[4] = target: T3, Ephrin type-B receptor 4 (Homo sapiens) (UniProt P54760); details: at 0.1 µM
T3 sequence (whole entry): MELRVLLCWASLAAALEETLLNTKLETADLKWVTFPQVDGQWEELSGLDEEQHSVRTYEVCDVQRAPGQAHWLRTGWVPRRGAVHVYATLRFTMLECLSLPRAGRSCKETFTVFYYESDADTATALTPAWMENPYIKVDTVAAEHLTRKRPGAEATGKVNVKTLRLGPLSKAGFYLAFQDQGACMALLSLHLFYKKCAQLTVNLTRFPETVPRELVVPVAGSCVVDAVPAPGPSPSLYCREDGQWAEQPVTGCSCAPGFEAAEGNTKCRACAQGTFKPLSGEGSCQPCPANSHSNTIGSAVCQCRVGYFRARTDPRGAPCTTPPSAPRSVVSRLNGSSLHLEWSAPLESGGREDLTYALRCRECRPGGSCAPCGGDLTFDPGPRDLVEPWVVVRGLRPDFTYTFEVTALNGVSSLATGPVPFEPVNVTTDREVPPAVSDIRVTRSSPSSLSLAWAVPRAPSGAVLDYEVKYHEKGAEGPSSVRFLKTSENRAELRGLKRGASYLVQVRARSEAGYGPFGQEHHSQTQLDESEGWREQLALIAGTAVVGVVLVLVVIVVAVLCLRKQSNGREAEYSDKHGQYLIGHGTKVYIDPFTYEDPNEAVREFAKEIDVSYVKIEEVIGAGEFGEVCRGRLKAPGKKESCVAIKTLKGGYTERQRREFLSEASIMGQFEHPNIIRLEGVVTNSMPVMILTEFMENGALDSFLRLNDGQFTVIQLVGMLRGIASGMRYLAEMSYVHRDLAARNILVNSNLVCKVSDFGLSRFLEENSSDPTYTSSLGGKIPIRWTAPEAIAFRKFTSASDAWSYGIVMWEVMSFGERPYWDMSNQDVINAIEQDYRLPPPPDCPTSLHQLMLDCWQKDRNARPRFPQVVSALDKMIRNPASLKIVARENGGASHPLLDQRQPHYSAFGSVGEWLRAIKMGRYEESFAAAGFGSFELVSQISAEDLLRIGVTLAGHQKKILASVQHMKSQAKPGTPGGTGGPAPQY

[5] = target: T3, Ephrin type-B receptor 4 (Homo sapiens); details: at 1 µM
[6] = target: Receptor tyrosine-protein kinase erbB-2 (Homo sapiens) (UniProt P04626); details: at 0.1 µM
[7] = target: Receptor tyrosine-protein kinase erbB-2 (Homo sapiens) (UniProt P04626); details: at 1 µM
[8] = target: Receptor tyrosine-protein kinase erbB-4 (Homo sapiens) (UniProt Q15303); details: at 0.1 µM
[9] = target: Receptor tyrosine-protein kinase erbB-4 (Homo sapiens) (UniProt Q15303); details: at 1 µM
[10] = target: Tyrosine-protein kinase Fer (Homo sapiens) (UniProt P16591); details: at 0.1 µM
[11] = target: Tyrosine-protein kinase Fer (Homo sapiens) (UniProt P16591); details: at 1 µM
[12] = target: Tyrosine-protein kinase Fes/Fps (Homo sapiens) (UniProt P07332); details: at 0.1 µM
[13] = target: Tyrosine-protein kinase Fes/Fps (Homo sapiens) (UniProt P07332); details: at 1 µM
[14] = target: Fibroblast growth factor receptor 1 (Homo sapiens) (UniProt P11362); details: at 0.1 µM
[15] = target: Fibroblast growth factor receptor 1 (Homo sapiens) (UniProt P11362); details: at 1 µM
[16] = target: Fibroblast growth factor receptor 2 (Homo sapiens) (UniProt P21802); details: at 0.1 µM
[17] = target: Fibroblast growth factor receptor 2 (Homo sapiens) (UniProt P21802); details: at 1 µM
[18] = target: Fibroblast growth factor receptor 3 (Homo sapiens) (UniProt P22607); details: at 0.1 µM
[19] = target: Fibroblast growth factor receptor 3 (Homo sapiens) (UniProt P22607); details: at 1 µM
[20] = target: Fibroblast growth factor receptor 4 (Homo sapiens) (UniProt P22455); details: at 0.1 µM;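 also: values are mean percent inhibition of FGFR4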

Sequence of Fibroblast growth factor receptor 3 (Homo sapiens) (P22607 23-806 limits assumed): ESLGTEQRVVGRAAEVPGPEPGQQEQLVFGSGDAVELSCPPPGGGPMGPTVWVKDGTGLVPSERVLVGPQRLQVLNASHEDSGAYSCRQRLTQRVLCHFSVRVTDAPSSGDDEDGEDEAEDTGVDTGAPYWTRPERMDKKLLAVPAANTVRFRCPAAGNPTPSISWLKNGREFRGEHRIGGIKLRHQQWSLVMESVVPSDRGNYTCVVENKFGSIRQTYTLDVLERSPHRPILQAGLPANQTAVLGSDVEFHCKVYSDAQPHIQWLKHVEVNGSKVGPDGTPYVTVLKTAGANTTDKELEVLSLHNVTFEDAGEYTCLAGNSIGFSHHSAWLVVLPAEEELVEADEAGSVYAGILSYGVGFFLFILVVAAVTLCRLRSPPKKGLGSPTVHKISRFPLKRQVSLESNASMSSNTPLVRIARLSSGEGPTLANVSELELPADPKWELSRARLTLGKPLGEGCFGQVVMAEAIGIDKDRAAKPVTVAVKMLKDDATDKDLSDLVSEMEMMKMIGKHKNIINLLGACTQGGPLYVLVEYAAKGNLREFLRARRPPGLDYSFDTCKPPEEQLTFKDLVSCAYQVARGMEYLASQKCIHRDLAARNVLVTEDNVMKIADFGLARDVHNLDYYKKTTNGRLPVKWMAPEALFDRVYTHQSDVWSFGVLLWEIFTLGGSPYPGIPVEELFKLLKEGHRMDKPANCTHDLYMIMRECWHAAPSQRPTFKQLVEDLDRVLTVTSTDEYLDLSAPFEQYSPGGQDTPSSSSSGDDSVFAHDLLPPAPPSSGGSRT
Sequence of Fibroblast growth factor receptor 1 (Homo sapiens) (P11362 22-822 limits assumed): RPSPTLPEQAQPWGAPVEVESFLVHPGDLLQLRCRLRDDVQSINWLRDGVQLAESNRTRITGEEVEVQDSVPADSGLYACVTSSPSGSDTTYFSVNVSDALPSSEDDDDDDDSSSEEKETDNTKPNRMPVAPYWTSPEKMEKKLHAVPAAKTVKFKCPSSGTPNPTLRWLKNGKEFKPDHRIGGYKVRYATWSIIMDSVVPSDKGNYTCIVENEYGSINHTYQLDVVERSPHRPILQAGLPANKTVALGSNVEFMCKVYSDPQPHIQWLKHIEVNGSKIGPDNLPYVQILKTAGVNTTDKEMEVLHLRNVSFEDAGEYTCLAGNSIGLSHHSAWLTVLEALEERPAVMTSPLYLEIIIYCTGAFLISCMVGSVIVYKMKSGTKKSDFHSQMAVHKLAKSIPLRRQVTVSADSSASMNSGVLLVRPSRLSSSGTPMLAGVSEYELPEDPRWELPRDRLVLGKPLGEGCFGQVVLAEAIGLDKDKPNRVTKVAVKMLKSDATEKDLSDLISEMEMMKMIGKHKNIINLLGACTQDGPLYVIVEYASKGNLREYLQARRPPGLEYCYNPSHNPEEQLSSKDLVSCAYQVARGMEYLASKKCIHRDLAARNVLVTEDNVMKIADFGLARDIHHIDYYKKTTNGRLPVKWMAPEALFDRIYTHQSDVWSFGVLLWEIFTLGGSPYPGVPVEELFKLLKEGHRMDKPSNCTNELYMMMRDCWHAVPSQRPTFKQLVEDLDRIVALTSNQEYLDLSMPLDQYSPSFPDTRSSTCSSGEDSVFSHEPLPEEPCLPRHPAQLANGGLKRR
Sequence of Fibroblast growth factor receptor 2 (Homo sapiens) (P21802 22-821 limits assumed): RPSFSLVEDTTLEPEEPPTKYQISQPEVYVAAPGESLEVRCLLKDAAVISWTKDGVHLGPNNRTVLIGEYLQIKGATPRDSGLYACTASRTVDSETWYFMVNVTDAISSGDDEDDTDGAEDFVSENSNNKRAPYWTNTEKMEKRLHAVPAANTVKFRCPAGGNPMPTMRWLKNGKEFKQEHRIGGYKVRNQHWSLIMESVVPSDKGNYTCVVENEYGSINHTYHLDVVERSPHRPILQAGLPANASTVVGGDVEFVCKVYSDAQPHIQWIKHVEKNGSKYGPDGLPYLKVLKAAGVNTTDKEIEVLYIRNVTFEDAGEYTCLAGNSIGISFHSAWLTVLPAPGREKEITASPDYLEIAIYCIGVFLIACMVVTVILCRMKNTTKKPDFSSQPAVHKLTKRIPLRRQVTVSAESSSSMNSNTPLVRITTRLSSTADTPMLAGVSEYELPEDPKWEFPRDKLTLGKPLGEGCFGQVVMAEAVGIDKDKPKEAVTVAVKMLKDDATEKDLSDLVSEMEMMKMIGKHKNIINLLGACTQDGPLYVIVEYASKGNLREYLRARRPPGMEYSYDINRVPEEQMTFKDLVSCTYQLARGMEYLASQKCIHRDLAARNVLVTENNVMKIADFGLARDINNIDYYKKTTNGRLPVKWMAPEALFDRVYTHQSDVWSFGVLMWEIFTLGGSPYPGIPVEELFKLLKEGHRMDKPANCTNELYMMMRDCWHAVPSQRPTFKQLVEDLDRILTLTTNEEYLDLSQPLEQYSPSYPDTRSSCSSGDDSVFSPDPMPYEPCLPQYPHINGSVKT
Sequence of Receptor tyrosine-protein kinase erbB-2 (Homo sapiens) (P04626 whole entry): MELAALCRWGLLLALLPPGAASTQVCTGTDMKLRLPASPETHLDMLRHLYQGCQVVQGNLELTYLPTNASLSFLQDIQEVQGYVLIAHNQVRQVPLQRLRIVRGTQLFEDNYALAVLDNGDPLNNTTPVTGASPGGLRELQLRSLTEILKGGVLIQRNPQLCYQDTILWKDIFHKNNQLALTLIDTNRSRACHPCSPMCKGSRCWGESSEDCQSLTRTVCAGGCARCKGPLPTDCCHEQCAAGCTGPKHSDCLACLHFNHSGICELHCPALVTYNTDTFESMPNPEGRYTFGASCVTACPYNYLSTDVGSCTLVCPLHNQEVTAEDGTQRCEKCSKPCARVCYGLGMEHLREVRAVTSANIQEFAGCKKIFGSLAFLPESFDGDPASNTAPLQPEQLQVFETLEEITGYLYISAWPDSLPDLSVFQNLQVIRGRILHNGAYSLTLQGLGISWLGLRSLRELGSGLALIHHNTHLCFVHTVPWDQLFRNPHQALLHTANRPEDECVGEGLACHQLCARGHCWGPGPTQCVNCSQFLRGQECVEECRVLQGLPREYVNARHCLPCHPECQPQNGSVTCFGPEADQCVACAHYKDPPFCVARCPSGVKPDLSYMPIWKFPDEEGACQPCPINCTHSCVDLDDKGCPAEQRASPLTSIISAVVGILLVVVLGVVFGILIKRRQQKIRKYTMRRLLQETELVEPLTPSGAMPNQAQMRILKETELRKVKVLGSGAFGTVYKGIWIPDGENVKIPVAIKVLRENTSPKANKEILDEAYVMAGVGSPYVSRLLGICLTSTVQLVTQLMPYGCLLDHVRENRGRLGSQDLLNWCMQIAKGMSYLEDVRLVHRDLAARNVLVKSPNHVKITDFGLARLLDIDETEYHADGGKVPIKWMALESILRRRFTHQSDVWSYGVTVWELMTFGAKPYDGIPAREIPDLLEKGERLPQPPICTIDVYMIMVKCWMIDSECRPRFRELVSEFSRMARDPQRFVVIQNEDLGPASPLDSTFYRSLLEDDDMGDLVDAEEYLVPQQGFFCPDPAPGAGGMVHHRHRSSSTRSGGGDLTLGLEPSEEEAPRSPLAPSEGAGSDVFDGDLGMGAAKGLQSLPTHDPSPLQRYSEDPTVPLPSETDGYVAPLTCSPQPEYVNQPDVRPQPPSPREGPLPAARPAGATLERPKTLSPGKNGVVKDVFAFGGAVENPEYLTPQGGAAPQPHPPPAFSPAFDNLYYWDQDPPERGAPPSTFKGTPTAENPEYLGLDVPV
Sequence of Tyrosine-protein kinase Fes/Fps (Homo sapiens) (P07332 whole entry): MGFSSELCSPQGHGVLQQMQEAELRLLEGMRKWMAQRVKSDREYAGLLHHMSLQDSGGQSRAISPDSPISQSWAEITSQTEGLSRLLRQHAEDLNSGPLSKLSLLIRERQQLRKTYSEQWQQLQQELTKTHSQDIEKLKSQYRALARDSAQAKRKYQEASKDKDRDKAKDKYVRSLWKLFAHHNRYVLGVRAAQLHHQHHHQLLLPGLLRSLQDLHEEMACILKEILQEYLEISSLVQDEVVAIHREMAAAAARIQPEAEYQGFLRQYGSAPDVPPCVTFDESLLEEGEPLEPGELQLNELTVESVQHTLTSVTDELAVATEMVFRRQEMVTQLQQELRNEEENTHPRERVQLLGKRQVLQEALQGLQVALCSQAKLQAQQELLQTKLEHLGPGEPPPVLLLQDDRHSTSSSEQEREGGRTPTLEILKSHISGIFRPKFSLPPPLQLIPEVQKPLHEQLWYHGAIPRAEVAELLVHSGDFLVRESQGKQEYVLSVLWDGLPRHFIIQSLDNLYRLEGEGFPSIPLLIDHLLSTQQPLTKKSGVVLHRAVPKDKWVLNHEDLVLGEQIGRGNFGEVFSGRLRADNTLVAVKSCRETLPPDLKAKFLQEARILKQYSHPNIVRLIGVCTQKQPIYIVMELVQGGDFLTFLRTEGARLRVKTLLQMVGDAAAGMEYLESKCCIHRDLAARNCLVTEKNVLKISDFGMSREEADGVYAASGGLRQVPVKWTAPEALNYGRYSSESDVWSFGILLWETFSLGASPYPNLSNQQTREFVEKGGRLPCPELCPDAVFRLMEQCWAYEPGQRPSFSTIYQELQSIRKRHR

Compound	inhibition [1]	inhibition [2]	inhibition [3]	inhibition [4]	inhibition [5]	inhibition [6]	inhibition [7]	inhibition [8]	inhibition [9]	inhibition [10]	inhibition [11]	inhibition [12]	inhibition [13]	inhibition [14]	inhibition [15]	inhibition [16]	inhibition [17]	inhibition [18]	inhibition [19]	inhibition [20]
COc1ccc2c(-c3ccnc(Nc4cccc(OC(F)(F)F)c4)n3)cnn2n1	14.9%	3.51%	5.86%	0.79%	4.73%	1.6%	2.79%	8.76%	9.71%	4.88%	16.5%	3.41%	8.88%	1.54%	0.82%	11.6%	6.91%	5.66%	6.19%	1.76%
COC(=O)Nc1nc2ccc(Oc3ccc(NC(=O)Nc4cccc(Cl)c4)cc3)cc2[nH]1	68%	4.58%	5.18%	4.66%	14.4%	-0.47%	5.3%	6.76%	9.87%	1.61%	2.41%	1.11%	0.57%	2.31%	9.33%	2.67%	2.53%	2.97%	2.72%	0.5%
CCCN(CCS(C)(=O)=O)Cc1ccc(-c2ccc3ncnc(Nc4ccc(OCc5cccc(F)c5)c(Cl)c4)c3c2)o1	5.21%	4.42%	2.17%	3.87%	1.36%	19.1%	82.1%	76.3%	79.2%	2.14%	5.25%	1.38%	1.43%	3.02%	2.95%	-0.3%	2.2%	3.56%	2.41%	1.61%
CC(=O)Nc1cccc(C#Cc2cncnc2Nc2ccc(OCc3cccc(F)c3)c(Cl)c2)c1	10.7%	4.08%	0.84%	1.66%	2.84%	0.38%	10.5%	20.5%	57.1%	1.31%	1.14%	3.02%	3.58%	5.54%	8.04%	2.27%	5.67%	4.66%	5.53%	0.9%
CCn1cc(-c2ccnc3[nH]ccc23)c(-c2cccc(NC(=O)Nc3ccc(OCc4ccccc4)cc3)c2)n1	-2.78%	0.02%	0.9%	-1.27%	3.47%	2.85%	2.75%	9.5%	63.5%	0.08%	5.87%	0.81%	2.87%	-0.96%	-2.55%	-0.49%	0.34%	-0.88%	0.39%	-0.55%
CN1CCC(n2cnc(-c3ccc(F)cc3)c2-c2ccnc(Nc3ccccc3)n2)CC1	44.1%	4.66%	2.3%	3.77%	12.6%	5.05%	15.9%	10.6%	27.2%	1.86%	4.62%	2.34%	3.11%	1.2%	-0.76%	2.32%	4.35%	4.39%	0.24%	0.09%
CCc1nn2ncccc2c1-c1ccnc(NC2CC2)n1	5.11%	2.18%	3.88%	1.21%	3.43%	3.58%	5.82%	3.42%	8.22%	0.5%	4.48%	1.57%	2.04%	1.58%	7.38%	8.21%	10.7%	6.71%	11%	4.64%
COc1cc2c(cc1Nc1nc(Nc3ccsc3C(N)=O)c3cc[nH]c3n1)N(C(=O)CN(C)C)CCC2(C)C	9.01%		-7.19%	2.71%	2.72%	2.91%	-0.07%	14.2%	36.4%	95.5%	94.8%	76.5%	79.4%	7.38%	4.2%	5.74%	13.5%	9.36%	7.81%	-6.03%
COc1ccc(-c2cc3c(N)ncnc3o2)cc1	4.07%	-1.39%	0.05%	0.49%	0.16%	-0.84%	0.38%	-1.91%	1.85%	-0.15%	1.69%	-0.35%	-0.8%	-5.35%		-1.74%	-4.78%	-0.11%	-2.94%	2.88%
NS(=O)(=O)c1ccc(N/N=C2\C(=O)Nc3ccc4ncccc4c32)cc1	29.1%	2.75%	-3.76%	2.29%	13.2%	1.33%	-2.88%	11.4%	10.4%	3.38%	22.8%	2.15%	6.75%	10.8%	41%	27.5%	69.8%	26.1%	70.7%	-0.17%
COc1ccc(-c2cc(-c3c[nH]nc3-c3ccccn3)ccn2)cc1	10.2%	4.76%	2.2%	2.71%	2.68%	2.88%	6.13%	9.37%	10.6%	3.16%	7.83%	3.39%	3.93%	1.12%	-0.51%	1.91%	4.55%	8.17%	5.23%	-2.23%
[O-][S+]1CCN(Cc2ccc(-c3ccc4ncnc(Nc5ccc(OCc6cccc(F)c6)c(Cl)c5)c4c3)o2)CC1	7.63%	3.69%	7.49%	2.75%	4.27%	78.4%	79.9%	88.9%	91.3%	2.55%	4.93%	5%	4.91%	3.95%	9.17%	7.74%	9.73%	8.06%	7.32%	5.9%
Fc1cccc(COc2ccc(Nc3ncnc4sc(-c5ccco5)cc34)cc2Cl)c1	8.15%	5.55%	4.99%	4%	2.19%	-0.58%	14.7%	28.4%	75.8%	1.71%	3.22%	3.4%	2.89%	1.73%	5.35%	4.08%	8.41%	5.53%	5.9%	0.31%
CCn1c(-c2nonc2N)nc2ccccc21	10.1%	5.49%	2.17%	1.03%	1.88%	0.88%	-2.17%	12.3%	12.3%	5.9%	8.61%	3.26%	2.57%	2.08%	2.29%	0.75%	4.22%	2.45%	2.35%	0.05%

From ChEMBL document CHEMBL1961873, “Compounds: GSK PKIS; Assays: Nanosyn kinase panel” (2012)
